According to PubChem BioAssay AID1159580 (chemical genetic matrix, 2015):
Hit rate of the full screen: of about 5,500 compounds, about 2,000 (36%) were called active. Roughly 18% stayed inconclusive and do not appear here. No stated cut-off is given here; in the data, active means normalized growth mostly below about 0.91 (no sharp cut-off); inconclusive means no clear call, values can overlap the other calls; inactive means mostly above about 0.92. Some of the results follow.

Assay: chemical genetic growth profiling, strain panel (AID 1159580);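 further: tested at 20 µM; growth read once vehicle control cultures reached saturation at 30 °C; 1 = growth at the plate median or of vehicle wells; lower values mean less growth of the strain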
Settings: growth OD

Measured: normalized growth

O=C(O)c1nc2cc(Cl)c(Cl)cc2[nH]c1=O
inactive: S. cerevisiae deletion strains, locus YJR075W, strain HOC1, active compounds read low 1.07 | S. cerevisiae deletion strains, locus YKL009W, strain mrt4, active compounds read low 0.949 | S. cerevisiae deletion strains, locus YKL068W, active compounds read low 0.981 | S. cerevisiae deletion strains, locus YKL085W, strain MDH1 (second series), active compounds read low 1.02 | S. cerevisiae deletion strains, locus YKL085W, strain MDH1, active compounds read low 1.02 | S. cerevisiae deletion strains, locus YKL160W, strain elf1, active compounds read low 0.996 | S. cerevisiae deletion strains, locus YKL190W, strain CNB1, active compounds read low 0.996 | S. cerevisiae deletion strains, locus YKR001C, strain vps1, active compounds read low 0.983 | S. cerevisiae deletion strains, locus YKR026C, strain gcn3, active compounds read low 1.02 | S. cerevisiae deletion strains, locus YKR091W, strain srl3, active compounds read low 1.01 | S. cerevisiae deletion strains, locus YLL001W, strain dnm1, active compounds read low 1.01 | S. cerevisiae deletion strains, locus YLL026W, active compounds read low 1.01 | S. cerevisiae deletion strains, locus YLL041C, strain sdh2, active compounds read low 1.01 | S. cerevisiae deletion strains, locus YLR027C, strain aat2, active compounds read low 1.01 | S. cerevisiae deletion strains, locus YLR039C, strain RIC1, active compounds read low 1.01 | S. cerevisiae deletion strains, locus YLR058C, strain SHM2, active compounds read low 1 | S. cerevisiae deletion strains, locus YLR102C, strain apc9, active compounds read low 0.987 | S. cerevisiae deletion strains, locus YLR113W, strain HOG1, active compounds read low 0.987 | S. cerevisiae deletion strains, locus YLR221C, strain rsa3, active compounds read low 1 | S. cerevisiae deletion strains, locus YLR258W, strain gsy2, active compounds read low 1.02 | S. cerevisiae deletion strains, locus YLR262C, strain YPT6 (second series), active compounds read low 1.02 | S. cerevisiae deletion strains, locus YLR262C, strain YPT6, active compounds read low 0.981 | S. cerevisiae deletion strains, locus YLR268W, strain sec22, active compounds read low 1 | S. cerevisiae deletion strains, locus YLR320W, strain mms22, active compounds read low 1.02 | S. cerevisiae deletion strains, locus YLR330W, strain CHS5, active compounds read low 0.994 | S. cerevisiae deletion strains, locus YLR342W, strain FKS1 (second series), active compounds read low 1.02 | S. cerevisiae deletion strains, locus YLR342W, strain FKS1, active compounds read low 1.03 | S. cerevisiae deletion strains, locus YLR357W, strain rsc2, active compounds read low 1.01 | S. cerevisiae deletion strains, locus YLR370C, strain arc18, active compounds read low 1.03 | S. cerevisiae deletion strains, locus YLR371W, strain rom2, active compounds read low 0.968 | S. cerevisiae deletion strains, locus YLR384C, strain iki3, active compounds read low 1 | S. cerevisiae deletion strains, locus YLR418C, strain cdc73, active compounds read low 1.05 | S. cerevisiae deletion strains, locus YML016C, strain PPZ1, active compounds read low 0.995 | S. cerevisiae deletion strains, locus YML032C, strain rad52, active compounds read low 0.977 | S. cerevisiae deletion strains, locus YML120C, strain ndi1, active compounds read low 1 | S. cerevisiae deletion strains, locus YML124C, strain tub3, active compounds read low 0.993 | S. cerevisiae deletion strains, locus YMR058W, strain fet3, active compounds read low 1.02 | S. cerevisiae deletion strains, locus YMR078C, strain ctf18, active compounds read low 0.99 | S. cerevisiae deletion strains, locus YMR125W, strain sto1, active compounds read low 1.02 | S. cerevisiae deletion strains, locus YMR129W, active compounds read low 1 | S. cerevisiae deletion strains, locus YMR205C, strain PFK2, active compounds read low 1.04 | S. cerevisiae deletion strains, locus YMR223W, strain ubp8, active compounds read low 0.996 | S. cerevisiae deletion strains, locus YMR231W, strain pep5, active compounds read low 1.02 | S. cerevisiae deletion strains, locus YMR263W, strain SAP30, active compounds read low 1.02 | S. cerevisiae deletion strains, locus YMR307W, strain GAS1, active compounds read low 1.04 | S. cerevisiae deletion strains, locus YNL067W, strain RPL9B, active compounds read low 0.948 | S. cerevisiae deletion strains, locus YNL071W, strain lat1, active compounds read low 1.01 | S. cerevisiae deletion strains, locus YNL128W, strain TEP1, active compounds read low 1.04 | S. cerevisiae deletion strains, locus YNL153C, strain GIM3, active compounds read low 1.03 | S. cerevisiae deletion strains, locus YNL183C, strain NPR1, active compounds read low 0.933 | S. cerevisiae deletion strains, locus YNL209W, strain ssb2, active compounds read low 1.01 | S. cerevisiae deletion strains, locus YNL233W, strain BNI4, active compounds read low 1.03 | S. cerevisiae deletion strains, locus YNL248C, strain rpa49, active compounds read low 0.984 | S. cerevisiae deletion strains, locus YNL250W, strain rad50, active compounds read low 0.988 | S. cerevisiae deletion strains, locus YNL271C, strain bni1, active compounds read low 0.991 | S. cerevisiae deletion strains, locus YNL298W, strain CLA4, active compounds read low 0.993 | S. cerevisiae deletion strains, locus YNL307C, strain MCK1, active compounds read low 1.01 | S. cerevisiae deletion strains, locus YNL322C, strain KRE1 (second series), active compounds read low 1.01 | S. cerevisiae deletion strains, locus YNL322C, strain KRE1, active compounds read low 0.998 | S. cerevisiae deletion strains, locus YNR049C, strain mso1, active compounds read low 1.01 | S. cerevisiae deletion strains, locus YNR052C, strain pop2, active compounds read low 0.982 | S. cerevisiae deletion strains, locus YOL006C, strain TOP1, active compounds read low 1.09 | S. cerevisiae deletion strains, locus YOL012C, strain htz1 0.84 | S. cerevisiae deletion strains, locus YOL147C, strain pex11, active compounds read low 0.998 | S. cerevisiae deletion strains, locus YOR001W, strain rrp6, active compounds read low 0.994 | S. cerevisiae deletion strains, locus YOR061W, strain CKA2, active compounds read low 1 | S. cerevisiae deletion strains, locus YOR069W, strain VPS5, active compounds read low 0.997 | S. cerevisiae deletion strains, locus YOR070C, strain gyp1, active compounds read low 1.01 | S. cerevisiae deletion strains, locus YOR080W, strain dia2, active compounds read low 1.02 | S. cerevisiae deletion strains, locus YOR083W, strain WHI5, active compounds read low 0.981 | S. cerevisiae deletion strains, locus YOR106W, strain vam3, active compounds read low 0.994 | S. cerevisiae deletion strains, locus YOR136W, strain idh2, active compounds read low 0.992 | S. cerevisiae deletion strains, locus YOR144C, strain elg1, active compounds read low 0.993 | S. cerevisiae deletion strains, locus YOR184W, strain ser1, active compounds read low 0.988 | S. cerevisiae deletion strains, locus YOR231W, strain MKK1, active compounds read low 1.01 | S. cerevisiae deletion strains, locus YOR265W, strain rbl2, active compounds read low 0.999 | S. cerevisiae deletion strains, locus YOR270C, strain vph1, active compounds read low 1.05 | S. cerevisiae deletion strains, locus YOR290C, strain snf2, active compounds read low 1 | S. cerevisiae deletion strains, locus YOR316C, strain cot1, active compounds read low 0.987 | S. cerevisiae deletion strains, locus YPL051W, strain arl3, active compounds read low 0.989 | S. cerevisiae deletion strains, locus YPL055C, strain LGE1, active compounds read low 0.981 | S. cerevisiae deletion strains, locus YPL078C, strain atp4, active compounds read low 1 | S. cerevisiae deletion strains, locus YPL106C, strain sse1, active compounds read low 1.02 | S. cerevisiae deletion strains, locus YPL240C, strain hsp82, active compounds read low 1 | S. cerevisiae deletion strains, locus YPL241C, strain CIN2, active compounds read low 0.992 | S. cerevisiae deletion strains, locus YPL256C, strain CLN2, active compounds read low 0.994 | S. cerevisiae deletion strains, locus YPR119W, strain clb2, active compounds read low 0.996 | S. cerevisiae deletion strains, locus YPR141C, strain kar3, active compounds read low 0.99 | S. cerevisiae deletion strains, locus YPR163C, strain tif3, active compounds read low 0.992 | S. cerevisiae deletion strains, locus YPR167C, strain met16, active compounds read low 0.996 | S. cerevisiae deletion strains, strain wtn01, active compounds read low 1.01 | S. cerevisiae strains, strain wild type, active compounds read low 1.01
